Data: PubChem BioAssay (Tox21)
Records with an inconclusive call do not appear. Active and inactive are the calls of the source. Calls follow the shape of the dose curve; as a rule, active = well fitted cell-killing curve with a large enough effect in the repeat runs; inconclusive = weak or mixed curves, or effect the other way; inactive = no such curve, though single readings can be large or run the other way.

Experiment: qHTS assay for small molecule activators of the heat shock response signaling pathway - cell viability counter screen (AID 743209); also: nearly all actives have a fitted effect of over 50% in size
Settings: HSE-bla HeLa viability, CellTiter-Glo luminescence, 5 h; series mostly up to 62.6 µM
Description: U.S. Tox21 Program National Center for Advancing Translational Sciences [NCATS] NIH Chemical Genomics Center [NCGC] U.S. Environmental Protection Agency [EPA] National Institutes of Environmental Health Sciences [NIEHS] National Toxicology Program [NTP] U.S. Food and Drug Administration [FDA] Tox21 Assay Overview: Various chemicals, environmental and physiological stress conditions may lead to the activation of heat shock response/ unfolded protein response (HSR/UPR). There are three heat shock transcription factors (HSFs) (HSF-1, -2, and -4) mediating transcriptional regulation of the human HSR. To identify the compounds that activate HSR signaling, HSE-bla HeLa cell line (Invitrogen, Carlsbad, CA, USA) containing a beta-lactamase reporter gene under the control of the heat shock response elements was used to screen Tox21 10K compound library. The cytotoxicity of the Tox21 compound library against the HSE-bla HeLa cell line was tested in parallel by measuring the cell viability using CellTiter-Glo assay (Promega, Madison, WI) in the same wells.
Tox21 Assay Protocol Summary: The CellSensor HSE-bla HeLa cells (Invitrogen, Carlsbad, CA, USA) were dispensed at 1500 cells/6uL/well into 1536-well black wall/clear bottom plates using a Multidrop combi (Thermo Fisher Scientific, Waltham, MA) dispenser. After the assay plates were incubated at 37 C and 5% CO2 overnight, 23 nL of compounds dissolved in DMSO, positive controls or DMSO only was transferred to the assay plate by a Pintool station (Kalypsys, San Diego, CA). The plates were incubated at 37 C for 5 h. After 1 uL of LiveBLAzerTM B/G FRET substrate was added using a Flying Reagent Dispenser (FRD, Beckman Coulter, Indianapolis, IN, USA), the plates were incubated at room temperature for 2.5 h, and fluorescence intensity was measured by an Envision plate reader (PerkinElmer, Shelton, CT). For cell viability readout that measures cytotoxicity, 3 ul/well of CellTiter-Glo reagent was added into the assay plates using a FRD. After 30 min incubation at room temperature, the luminescence intensity in the plates was measured using a ViewLux (PerkinElmer) plate reader.
% is scaled to controls: 0 for no effect and ±100 for the full control effect.

Q: For `CN(C)CCn1nnnc1SCC1=C(C(=O)O)N2C(=O)[C@@H](NC(=O)Cc3csc(N)n3)[C@H]2SC1`, which outcome is on record?
A: inactive

Q: With `CCn1c(=O)c2c(nc(/C=C/c3ccc(OC)c(OC)c3)n2C)n(CC)c1=O` as the compound, how does the outcome read?
A: inactive

Q: With `CCN1CCCC(OC(=O)C(c2ccccc2)c2ccccc2)C1` (stereo not given) as the compound, how does the outcome read?
A: inactive

Q: For `CCCCCCCCCCCCCCC`, which outcome is on record?
A: inactive

Q: Which outcome does the source give for `NC(CS)C(=O)O` (stereo not given) here?
A: inactive

Q: For `[O-][N+](=Nc1ccccc1)c1ccccc1`, which outcome is on record?
A: inactive

Q: With `C[C@H](O)C(=O)Nc1c(I)c(C(=O)NC(CO)CO)c(I)c(C(=O)NC(CO)CO)c1I` as the compound, how does the outcome read?
A: inactive

Q: With `CC(C)c1cccc(O)c1` as the compound, how does the outcome read?
A: inactive

Q: With `COC[C@H](c1ccc(C(F)(F)F)cc1)N1CCN(C2(C)CCN(C(=O)c3c(C)ncnc3C)CC2)C[C@H]1C` as the compound, how does the outcome read?
A: inactive

Q: With `CCCCCCCCCCCCI` as the compound, how does the outcome read?
A: inactive

Q: Which outcome does the source give for `CC1=CCC2C(C1)C2(C)C` (stereo not given) here?
A: inactive

Q: With `Cc1c(F)cc2c(=O)c(C(=O)O)cn3c2c1CCC3C` (stereo not given) as the compound, how does the outcome read?
A: inactive

Q: For `CC1=CC(C)C(C=O)C(C)C1` (stereo not given), which outcome is on record?
A: inactive

Q: Which outcome does the source give for `CC(C)CCOC(=O)CC(C)C` here?
A: inactive

Q: With `CCCCCCC(CCCCCCCCCCC(=O)OCC(COC(C)=O)OC(C)=O)OC(C)=O` (stereo not given) as the compound, how does the outcome read?
A: inactive

Q: With `COC(C(=O)O)c1ccccc1` (stereo not given) as the compound, how does the outcome read?
A: inactive

Q: With `NC(=O)CCCCC1CCSS1` (stereo not given) as the compound, how does the outcome read?
A: inactive

Q: Which outcome does the source give for `O=C(O)c1ccc[n+]([O-])c1` here?
A: inactive

Q: For `CCCCc1ccc2cccc(S(=O)(=O)O)c2c1`, which outcome is on record?
A: inactive

Q: With `CCN1CCCC1CNC(=O)c1cc(S(N)(=O)=O)ccc1OC` (stereo not given) as the compound, how does the outcome read?
A: inactive

Q: For `CCC(=O)Nc1cccc(N)c1`, which outcome is on record?
A: inactive

Q: For `O=C(O)C(O)[C@H](O)[C@@H](O)[C@H](O)[C@H](O)CO` (stereo not given in full), which outcome is on record?
A: inactive

Q: For `C=C[Si](OC)(OC)OC`, which outcome is on record?
A: inactive

Q: With `Nc1[nH]c(=O)ncc1F` as the compound, how does the outcome read?
A: inactive

Q: Which outcome does the source give for `CO[Si](OC)(OC)OC` here?
A: inactive

Q: Which outcome does the source give for `Fc1ccccc1-c1ccccc1` here?
A: inactive

Q: For `C1CCCCCCCCCCC1`, which outcome is on record?
A: inactive

Q: With `C=C(C)C1CC=C(C)C(O)C1` (stereo not given) as the compound, how does the outcome read?
A: inactive

Q: For `c1ccc2cnncc2c1`, which outcome is on record?
A: inactive

Q: Which activity change, negative = cytotoxicity does the source give for `FC(F)(F)C(F)(F)C(F)(F)C(F)(F)C(F)(F)C(F)(F)C(F)(F)C(F)(F)C(F)(F)C(F)(F)F` here?
A: 3.17% [at 5.95 µM] (inactive)

Q: Which outcome does the source give for `O=C(O)/C=C/c1ccc(Cn2ccnc2)cc1` here?
A: inactive

Q: Which outcome does the source give for `CC(C=O)Cc1ccc(C(C)C)cc1` (stereo not given) here?
A: inactive

Q: With `CCC(C)OC(=O)N1CCCCC1CCO` (stereo not given) as the compound, how does the outcome read?
A: inactive

Q: Which outcome does the source give for `CCC(C(=O)NC(N)=O)c1ccccc1` (stereo not given) here?
A: inactive

Q: With `N#CCN(CC#N)CCN(CC#N)CC#N` as the compound, how does the outcome read?
A: inactive

Q: Which outcome does the source give for `CC(=O)CCc1ccc(O)cc1` here?
A: inactive

Q: For `CCC(C)(C)C1CCC(OC)CC1` (stereo not given), which outcome is on record?
A: inactive

Q: Which outcome does the source give for `C=C(C)C(=O)OCCCCCCCCCCCCCCCCCC` here?
A: inactive

Q: With `O=C1CC2(CCCC2)CC(=O)N1` as the compound, how does the outcome read?
A: inactive

Q: Which outcome does the source give for `O=S(=O)(c1cccc2cnccc12)N1CCCNCC1` here?
A: inactive
